Screening data deposited in PubChem by National Center for Advancing Translational Sciences (NCATS).
In the library only some 8.1% were active in any assay of this set; here they are far more common.
Sfp PPTase inh: qHTS Assay for Inhibitors of Bacillus subtilis Sfp phosphopantetheinyl transferase (PPTase); 310,000 compounds, 3.5% hits; Potency, µM, inactives show largest response in the series, negative = inhibition, most hits filed as inhibitors; Biochemical Sfp PPTase activity, qHTS; 4'-phosphopantetheinyl transferase ffp (Bacillus subtilis), Q9F4F7;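 further: the enzyme is Sfp with the accession as filed and its product quenches rhodamine fluorescence; 0% = enzyme reaction without inhibitor and -100% = no enzyme wells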
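After 15 min at room temperature with compound, 15 nM Sfp received 5 uM rhodamine-CoA plus 12.5 uM BHQ-2-ybbR (50 mM Hepes pH 7.6, 10 mM MgCl2). Rate came from the fluorescence difference over 30 min, ex 525/em 598 nm.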
ClpP mod: qHTS Assay for Activators of ClpP; 340,000 compounds, 1.9% hits; Potency, µM (top dose mostly 57.5 µM), inactives show top-dose activity change, negative = active; purified B. subtilis ClpP, FRET peptide cleavage, 20 min; AID 651965, 2013; active means well fitted falling curve with a large enough effect; inconclusive means small, poorly fitted or top-dose-only effect; inactive means no such curve, though single readings can be large or run the other way; further: the source files actives as falling curves though it sought activators and does not explain the sign; nearly all actives have a fitted effect of over 65% in size
Target sequence (P80244 whole entry, looked up): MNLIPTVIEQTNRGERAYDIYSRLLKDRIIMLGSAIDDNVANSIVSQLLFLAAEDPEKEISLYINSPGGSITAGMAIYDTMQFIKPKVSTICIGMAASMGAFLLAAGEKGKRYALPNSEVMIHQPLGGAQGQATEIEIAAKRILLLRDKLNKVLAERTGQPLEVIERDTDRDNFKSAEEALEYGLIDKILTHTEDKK
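Purified B. subtilis ClpP, 10 microg/mL final in Tris/HCl pH8 with KCl, BSA, glycerol and Tween-20, cleaved an Abz/nitrotyrosine-quenched decapeptide. Fluorescence (ex 320, em 430) was read at 0 and 20 min at room temperature. Delta was normalized to 5.8 microM ADEP and DMSO/no-enzyme controls.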
Epigenetic reg: Quantitative High-Throughput Screen for Regulators of Epigenetic Control; murine LDR cells, GFP reporter derepression, 30 h; Potency, µM (titrated, usually from 53.9 µM), for the others: at the top dose GFP activation, most hits filed as activators; 280,000 compounds, 0.2% hits; AID 1865, 2009; further: % of control where 0% means no effect; nearly all actives have a fitted effect of over 60% in size
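Derepression of a silenced CMV-GFP reporter in murine LDR cells is scored by enumerating GFP-positive cells with a laser-scanning microplate cytometer after 30 hours of treatment at 37 C.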
RORg inh: qHTS for inhibitors of ROR gamma transcriptional activity; 310,000 compounds, 5.4% hits; AID 2551, 2010; Nuclear receptor ROR-gamma (Mus musculus), P51450; Potency, µM (doses to about 53.6 µM), for the others: at the highest dose activity change, negative = inhibition, usual class: inhibitors; Drosophila S2 Gal4-RORgamma UAS-luciferase reporter, 20 h; further: on the % scale 0 is the no-effect control and ±100 the full control effect; nearly all actives have a fitted effect of over 60% in size
Target sequence (P51450 whole entry, looked up, the tested form may be a part): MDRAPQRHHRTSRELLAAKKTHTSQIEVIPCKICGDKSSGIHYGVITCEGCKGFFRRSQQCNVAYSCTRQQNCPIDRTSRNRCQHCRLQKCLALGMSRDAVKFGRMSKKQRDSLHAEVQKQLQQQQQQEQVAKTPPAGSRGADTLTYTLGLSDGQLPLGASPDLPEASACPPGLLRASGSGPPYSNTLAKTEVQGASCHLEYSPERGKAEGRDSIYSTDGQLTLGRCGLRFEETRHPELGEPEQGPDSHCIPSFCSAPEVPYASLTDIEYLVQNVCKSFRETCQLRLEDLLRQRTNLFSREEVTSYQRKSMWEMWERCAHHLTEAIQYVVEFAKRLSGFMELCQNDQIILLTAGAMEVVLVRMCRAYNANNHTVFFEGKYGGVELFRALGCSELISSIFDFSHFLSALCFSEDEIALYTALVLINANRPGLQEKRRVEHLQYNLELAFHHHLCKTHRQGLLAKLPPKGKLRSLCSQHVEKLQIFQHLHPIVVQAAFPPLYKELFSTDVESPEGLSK
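Luminescence from a UAS-regulated Photinus luciferase reporter in stably transfected Drosophila Schneider cells is measured; decreased signal marks ROR gamma inhibition. Fusion expression is induced by 700 uM copper sulfate for 20 hr.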
Gal4-VP16 FLuc: VP16 counterscreen qHTS for inhibitors of ROR gamma transcriptional activity; Drosophila S2 Gal4-VP16 UAS-luciferase, luminescence, 20 h; Potency, µM (doses to about 53.6 µM), without a hit: top-dose activity, negative = inhibition, most hits filed as inhibitors; 310,000 compounds, 3.5% hits; AID 2546, 2010;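 further: Gal4-VP16 expression switched on by copper sulfate through the metallothionein promoter; on the % scale 0 is the no-effect control and ±100 the full control effect; nearly all actives have a fitted effect of over 50% in size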
PINK1 expr mod: A Quantitative High throughput Screen to Identify Chemical Modulators of PINK1 Expression; 410,000 compounds, 0.2% hits; Potency, µM (doses to about 76.6 µM), without a hit: top-dose activation (PINK1 increase), usual class: activators; PINK1 immunofluorescence, high-content cytometry, 24 h; active means well fitted activation curve with a large enough effect; inconclusive means small, poorly fitted or top-dose-only effect; cell line not stated here; further: % of control where 0% means no effect; nearly all actives have a fitted effect of over 65% in size
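PINK1 protein, normally rapidly degraded, was detected by immunofluorescence after 24 hour compound treatment of a stable cell line. Titration data (5 concentrations) came from laser-scanning cytometry, with CCCP-treated wells as controls.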
Starred values were filed as active, the others as inactive; ? = inconclusive; · = no result given; [ ] = dose if it differs, or a comment. Unless noted, the call rests on the fitted dose curve; in most records, active means well fitted curve in the direction sought with a large enough effect; inconclusive means small, poorly fitted or top-dose-only effect, or another doubt; inactive means no such curve, though single readings can be large; an effect the other way counts as inactive or inconclusive. Potency means the concentration at half of the fitted maximal effect.

SMILES	Sfp PPTase inh	ClpP mod	Epigenetic reg	RORg inh	Gal4-VP16 FLuc	PINK1 expr mod
Cc1cc(C)c(C(=O)/C=C/c2ccco2)c(=O)[nH]1	8.9µM*	·	-3%	-1%	5%	0%
Cc1ccc(NC(=O)Cn2c(=O)n(CCC(=O)N3CCc4ccccc4C3)c(=O)c3ccccc32)cc1	·	-3%	-1%	·	·	1%
CCc1cc2c(CN3CCN(CCO)CC3)cc(=O)oc2cc1O	-9%	14µM*	0%	0%[0.365 µM]	·	-2%
O=C(O)c1cccc(NC2=Nc3cccc4cccc2c34)c1	20%	4%	-2%	15%	17%	0%
O=C1c2ccccc2NC(c2ccc(Cl)cc2Cl)N1Cc1ccccc1 (stereo not drawn)	-5%	32µM*	0%	17%	-11%	16%
O=c1ccc2ccccc2[nH]1	-30%	·	·	6.3µM*	13µM*	·
Cc1ccc(Cn2c(/C=C/c3ccco3)nc3ccccc32)cc1	?	28µM*	?	11µM*	?	26%
COc1ccccc1C(=O)/C=C/c1ccc(N2CCCCC2)c([N+](=O)[O-])c1	1%	-1%	-2%	5.6µM*	6.3µM*	-2%
CCN(CC)c1ccc(C(=O)NCc2ccc3c(c2)CCN3C(C)=O)cc1	·	-4%	0%	·	·	1%
CCOC(=O)c1c(S(=O)(=O)N2CCCC(C(=O)N3CCN(c4cc(C)ccc4C)CC3)C2)c(C)n(C)c1C (stereo not drawn)	·	1%	-1%	·	·	1%
COc1ccc(CNC(=S)Nc2ccc(-c3ccccc3)cc2)cc1	3%	·	8%	?	7.1µM*	8%
COc1cc(/C=N\NC(=O)C(C)(C)O)ccc1OC/C=C/c1ccccc1	-6%	-22%	·	35µM*	?	2%
O=C(N/N=C/c1ccccn1)c1cc(-c2cccc3ccccc23)n[nH]1	10%	-2%	-1%	-37%	13%	3%
CCOC(=O)c1cc(-c2ccc(/C=C3/C(=O)NC(=O)C(C#N)=C3C)o2)ccc1Cl	50µM*	-3%	-1%	?	7%	-2%[38.3 µM]
O=C(Nc1ccc2ccccc2n1)C1CCCCC1	14%	·	0%	7%	-14%	3%
CCCn1cnc2c(=S)nc(N)[nH]c21	40µM*	5%	-1%	-16%	-6%	2%
CCOCCCNC(=S)NCCCNc1nc2cc3c(cc2cc1C#N)OCO3	-9%	10µM*	-5%	?	7%[0.365 µM]	1%[38.3 µM]
COC(=O)CSc1nc(-c2ccccc2)cc(-c2ccco2)c1C#N	?	25µM*	1%	-22%	-19%	6%
CC(CC(=O)O)CC(=O)Nc1cc([N+](=O)[O-])ccc1O (stereo not drawn)	19%	·	-4%	-4%	3%	1%
CC(=O)N1CCc2cc(Br)cc(S(=O)(=O)CCC(=O)N3CCN(c4cccc(C)c4C)CC3)c21	·	0%	-2%	·	·	1%
COc1ccc(NC(=O)Nc2nnc(N3CCCC3)s2)cc1	·	-2%	-5%	·	·	0%
Cc1cc(C(=O)C(C)OC(=O)C2=NNC(=O)CC2)c(C)n1-c1ccc(OC(F)F)cc1 (stereo not drawn)	9%	20µM*	1%	?	0%	0%
CCOC(=O)Cc1c(C)nc2cc(-c3ccc(C(C)(C)C)cc3)[nH]n2c1=O	15%	32µM*	0%	28%	17%	23%[38.3 µM]
CCOC(=O)C1=C(C)NC(C)=C(C(=O)OCC)C1c1ccco1	-13%	-23%	-2%	-6%	17%	3%
Cc1cc(C)c2nc3s/c(=C/c4ccc5c(c4)n(C)c(=O)n5C)c(=O)n3c2c1	20µM*	·	-1%	5%	-4%	·
SMILES	Sfp PPTase inh	ClpP mod	Epigenetic reg	RORg inh	Gal4-VP16 FLuc	PINK1 expr mod
CCOc1cc(NC(=S)NCCOC)c(OCC)cc1NC(=O)c1ccco1	20%	·	-1%	13µM*	?	-2%
CC(=O)N1CCc2cc3nc(C)cc(C)c3cc21	17%	25µM*	-3%	-7%	-4%	0%
CN(C)NC(=S)Nc1ccc2nc(-c3ccccn3)c(-c3ccccn3)nc2c1	-9%	-16%	-1%	13µM*	16µM*	1%
COc1cccc(-c2nc(-c3ccccc3)no2)c1	8%	-5%	1%	-41%	?	0%
COCCN1C(=O)c2oc3ccc(C)cc3c(=O)c2C12C(=O)N(C)c1ccccc12 (stereo not drawn)	·	-4%	-2%	·	·	0%
Cc1ccc(C)c(OCCCCCn2ccnc2)c1	-10%	0%	-2%	8.9µM*	-30%	1%[38.3 µM]
O=C1/C(=C\c2ccc(O)cc2)SC(=S)N1Cc1ccccc1	-10%	·	·	?	-12%	23%
Cn1cnnc1SCC(=O)N1N=C(c2ccc(Cl)cc2)CC1c1ccco1 (stereo not drawn)	50µM*	1%	1%	25%	-1%	1%
Cc1ccc(C(c2nnnn2Cc2ccccc2)N2CCN(Cc3ccncc3)CC2)cc1 (stereo not drawn)	·	2%	·	·	·	-1%
O=C(Nc1cccc(C(F)(F)F)c1)c1ccc2nc(-c3ccco3)c(-c3ccco3)nc2c1	28µM*	-2%	-6%	?	-28%	0%
COc1ccc(/C=N/NC(=O)c2nc(Cl)c(Cl)c(N)c2Cl)cc1COc1ccc(F)cc1F	18%	7.9µM*	0%	?	-26%	6%
O=C(N/N=C/c1cccn1-c1ccc([N+](=O)[O-])cc1)C(O)c1ccccc1 (stereo not drawn)	18µM*	-1%	0%	-18%	3%	0%[38.3 µM]
COc1ccc(NC(=O)Nc2c[nH]c(=O)[nH]c2=O)c(OC)c1	·	1%	-3%	·	·	1%
S=c1[nH]nc(-c2ccc(Cl)cc2)n1/N=C/c1ccco1	-9%	1%	0%	3.2µM*	?	-1%
O=c1[nH]c(/C=C/c2ccccc2OC(F)F)nc2c1cnn2-c1ccccc1	15%	11µM*	0%	?	?	2%
CCOCCCn1c(SCC(=O)Nc2ccc(C(C)C)cc2)nc2c(sc3ccccc32)c1=O	·	1%	?	·	·	1%
CN(C)CC(C)(O)c1ccc2c(c1)CN(Cc1cccn1-c1ncccn1)CCO2 (stereo not drawn)	·	·	·	·	·	-1%
O=C1NCCCC1C(=O)N/N=C/c1cc([N+](=O)[O-])ccc1O (stereo not drawn)	16%	·	-3%	-42%	-9%	-1%
